Measurements taken from PubChem BioAssay (NCATS).
Results filed as inconclusive are left out. Where a call stands in place of a potency, no number is given. Values without a mark were called inactive. Activity calls are given as the source filed them. Unless noted, calls come from the whole dose curve; as a rule, active = well fitted curve in the direction sought with a large enough effect; inconclusive = small, poorly fitted or top-dose-only effect, or another doubt; inactive = no such curve, though single readings can be large; an effect the other way counts as inactive or inconclusive.

Key:
[1] = molecular target: Voltage-gated inwardly rectifying potassium channel KCNH2 (Homo sapiens) (UniProt Q12809); test: qHTS Assay for Small Molecule Inhibitors of the Human hERG Channel Activity (AID 588834);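 note: lower thallium flux fluorescence means stronger hERG block; nearly all actives have a fitted effect of over 50% in size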; note: potency is the fitted concentration of half-maximal effect
Voltage-gated inwardly rectifying potassium channel KCNH2 (Homo sapiens), sequence (Q12809 whole entry, looked up): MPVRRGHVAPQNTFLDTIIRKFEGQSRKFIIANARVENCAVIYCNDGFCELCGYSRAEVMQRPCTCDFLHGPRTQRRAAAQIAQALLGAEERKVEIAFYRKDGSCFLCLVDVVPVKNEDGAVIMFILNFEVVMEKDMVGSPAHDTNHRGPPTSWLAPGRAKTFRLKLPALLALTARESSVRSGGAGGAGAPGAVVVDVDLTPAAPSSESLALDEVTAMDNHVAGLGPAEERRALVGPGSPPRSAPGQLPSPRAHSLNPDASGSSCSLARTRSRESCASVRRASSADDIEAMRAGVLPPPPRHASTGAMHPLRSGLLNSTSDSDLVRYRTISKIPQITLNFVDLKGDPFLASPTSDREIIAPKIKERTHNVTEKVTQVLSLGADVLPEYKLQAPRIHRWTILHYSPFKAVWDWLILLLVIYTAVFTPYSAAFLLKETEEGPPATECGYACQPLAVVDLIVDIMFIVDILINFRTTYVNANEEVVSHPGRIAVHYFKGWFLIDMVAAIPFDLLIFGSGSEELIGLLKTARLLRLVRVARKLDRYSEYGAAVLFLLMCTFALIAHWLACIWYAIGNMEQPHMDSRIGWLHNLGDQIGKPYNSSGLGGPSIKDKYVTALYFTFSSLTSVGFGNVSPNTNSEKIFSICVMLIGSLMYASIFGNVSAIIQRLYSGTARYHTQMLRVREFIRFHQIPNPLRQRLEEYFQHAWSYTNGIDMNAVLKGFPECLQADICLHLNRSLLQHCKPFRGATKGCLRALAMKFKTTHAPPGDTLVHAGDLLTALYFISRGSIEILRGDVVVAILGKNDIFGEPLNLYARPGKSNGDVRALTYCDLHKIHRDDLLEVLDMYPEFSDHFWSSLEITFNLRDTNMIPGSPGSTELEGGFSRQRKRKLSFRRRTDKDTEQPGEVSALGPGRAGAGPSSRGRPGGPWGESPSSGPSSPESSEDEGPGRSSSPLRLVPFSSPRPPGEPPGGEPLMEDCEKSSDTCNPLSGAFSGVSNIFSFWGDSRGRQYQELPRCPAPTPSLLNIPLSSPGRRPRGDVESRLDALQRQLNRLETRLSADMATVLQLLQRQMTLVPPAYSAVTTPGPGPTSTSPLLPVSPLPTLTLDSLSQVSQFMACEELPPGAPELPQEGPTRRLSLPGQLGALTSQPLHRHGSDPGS
Outline: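 hERG block measured as reduced thallium-dye (FluxOR) fluorescence after stimulation buffer addition, read over 2 min. Cells were hERG-BacMam-transduced U2OS exposed to compound ~10 min […]; concentration-response fitted with Hill equation for AC50.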

[2] = molecular target: Luciferin 4-monooxygenase (Photinus pyralis) (UniProt P08659); test: Biochemical firefly luciferase enzyme assay for NPC (AID 624030);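 note: purified P. pyralis luciferase at 10 nM with luciferin and ATP substrate; series mostly up to about 59 µM; nearly all actives have a fitted effect of over 70% in size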
Luciferin 4-monooxygenase (Photinus pyralis), sequence (P08659 whole entry, looked up): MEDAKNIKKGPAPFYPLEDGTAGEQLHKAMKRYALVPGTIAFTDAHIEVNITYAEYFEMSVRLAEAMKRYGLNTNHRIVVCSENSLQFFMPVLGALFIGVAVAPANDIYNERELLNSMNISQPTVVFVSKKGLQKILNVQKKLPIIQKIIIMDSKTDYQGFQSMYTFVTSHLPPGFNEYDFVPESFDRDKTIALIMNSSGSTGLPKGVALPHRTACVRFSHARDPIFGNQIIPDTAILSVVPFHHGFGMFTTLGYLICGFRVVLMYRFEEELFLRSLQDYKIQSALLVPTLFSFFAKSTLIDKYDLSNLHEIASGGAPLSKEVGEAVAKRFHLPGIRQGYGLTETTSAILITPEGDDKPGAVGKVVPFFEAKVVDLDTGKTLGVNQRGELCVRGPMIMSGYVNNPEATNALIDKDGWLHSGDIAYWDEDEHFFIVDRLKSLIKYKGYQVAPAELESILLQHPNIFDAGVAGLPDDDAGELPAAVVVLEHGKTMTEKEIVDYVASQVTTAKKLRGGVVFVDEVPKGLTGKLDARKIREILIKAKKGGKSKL
Outline: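 Direct inhibition of firefly luciferase enzyme (10 nM final, 50 mM Tris Acetate) assessed by luminescence within 5 minutes. Percent activity scaled between DMSO and PTC124 positive control, with concentration-effect curves classified by fit quality and response.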

[3] = S16 Schwann cell viability assay (CellTiter-Glo assay) (AID 624031);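 note: native untransfected S16 rat Schwann cells; cellular ATP luminescence as a viability measure; series mostly up to about 58 µM; nearly all actives have a fitted effect of over 70% in size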
Outline: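 Cells were seeded at 500-750 per well in phenol red-free DMEM with 10% FBS and left overnight. Compounds or DMSO were pinned in, incubation ran 24 h at 37 °C/5% CO2, then CellTiter-Glo reagent was added and luminescence measured.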

[4] = S16 Schwann cell PMP22 intronic element firefly luciferase assay (AID 624032); note: nearly all actives have a fitted effect of over 30% in size; note: potency is the fitted concentration of half-maximal effect
Outline: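 Luciferase reporter of PMP22 intronic-element expression in stably transfected S16 rat Schwann cells, read by ONE-Glo luminescence after 24 h compound exposure at 37 C. Activity scaled between DMSO (0%) and positive-control PTC124; concentration-effect curves quality-classified.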

[5] = S16 Schwann cell PMP22 intronic element beta-lactamase assay (AID 624044; calls by dose curve; note: nearly all actives have a fitted effect of over 15% in size)
Outline: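 Beta-lactamase reporter under a PMP22 intronic regulatory element in stable S16 rat Schwann cells; 24 h compound exposure. 460 nm blue signal normalized between DMSO (0%) and potassium clavulanate, with 535 nm FRET tracking viability; curves classed by r2 and response.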

[6] = molecular target: Glutaminase kidney isoform, mitochondrial (Homo sapiens) (UniProt O94925); test: qHTS for Inhibitors of Glutaminase (GLS): LOPAC Validation (AID 624146); note: nearly all actives have a fitted effect of over 60% in size; note: potency is the fitted concentration of half-maximal effect
Glutaminase kidney isoform, mitochondrial (Homo sapiens), sequence (O94925 whole entry, looked up, canonical isoform): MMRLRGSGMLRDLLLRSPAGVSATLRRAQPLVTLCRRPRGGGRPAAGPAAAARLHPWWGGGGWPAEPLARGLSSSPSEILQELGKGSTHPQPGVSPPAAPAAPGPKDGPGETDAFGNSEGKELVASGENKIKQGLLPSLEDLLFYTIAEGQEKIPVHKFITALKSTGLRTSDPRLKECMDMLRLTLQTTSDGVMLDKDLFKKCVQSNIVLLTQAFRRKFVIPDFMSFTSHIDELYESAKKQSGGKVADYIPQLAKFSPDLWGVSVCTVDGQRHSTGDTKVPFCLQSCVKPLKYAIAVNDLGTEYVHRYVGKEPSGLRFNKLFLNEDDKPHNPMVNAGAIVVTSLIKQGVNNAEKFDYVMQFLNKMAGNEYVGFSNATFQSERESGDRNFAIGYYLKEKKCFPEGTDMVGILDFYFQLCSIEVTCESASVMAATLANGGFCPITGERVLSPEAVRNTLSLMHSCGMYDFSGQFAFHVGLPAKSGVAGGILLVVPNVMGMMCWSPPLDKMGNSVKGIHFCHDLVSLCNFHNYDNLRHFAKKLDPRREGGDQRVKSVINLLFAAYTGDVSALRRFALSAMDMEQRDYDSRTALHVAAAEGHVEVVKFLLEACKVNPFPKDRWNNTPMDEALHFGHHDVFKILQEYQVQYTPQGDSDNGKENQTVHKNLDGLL
Outline: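 hKGA; 45 mM KH2PO4 pH 8.2 + 0.02% Tween-20; cpd via pin tool; 1 mM Gln soln; GluOx/HRP/Amplex Red; RT 30 min; fluor. t0 & final.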

[7] = qHTS of Trypanosoma Brucei Inhibitors: LOPAC Validation (AID 624147)
Outline: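 Quantitative HTS: titrated library compounds versus trypanosomal pyruvate kinase in TEA buffer (pH 7.2) containing KCl, MgCl2, BSA and Tween-20. Reactions were initiated with ADP, 130 uM final. Kinase-Glo Plus luminescence was read after 45 min at RT.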

[8] = molecular target: Glucagon-like peptide 1 receptor (Homo sapiens) (UniProt P43220); test: qHTS of GLP-1 Receptor Agonists: LOPAC Validation (AID 624148);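 note: luminescence from a luciferase reporter switched on by cAMP; higher luminescence signal means agonism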
Glucagon-like peptide 1 receptor (Homo sapiens), sequence (P43220 whole entry, looked up): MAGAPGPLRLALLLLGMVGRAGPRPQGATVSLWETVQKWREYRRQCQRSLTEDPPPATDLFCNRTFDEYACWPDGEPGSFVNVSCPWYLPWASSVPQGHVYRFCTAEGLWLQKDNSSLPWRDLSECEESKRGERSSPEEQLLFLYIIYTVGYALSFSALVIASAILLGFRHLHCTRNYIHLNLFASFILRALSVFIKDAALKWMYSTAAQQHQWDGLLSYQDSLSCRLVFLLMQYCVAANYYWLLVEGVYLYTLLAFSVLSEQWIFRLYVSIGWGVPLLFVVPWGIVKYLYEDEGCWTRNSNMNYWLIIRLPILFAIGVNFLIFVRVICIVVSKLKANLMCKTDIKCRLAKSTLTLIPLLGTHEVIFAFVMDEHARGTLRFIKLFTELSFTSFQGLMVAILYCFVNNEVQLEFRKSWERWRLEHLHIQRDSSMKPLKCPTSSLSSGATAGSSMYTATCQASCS
Outline: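 Agonism scored as increased luciferase luminescence driven by cAMP in HEK293 clones carrying GLP-1R. Cells settled 12 hours, received compound for 4-6 hr at 37 deg C, 5% CO2, and were read after 12 min detection reagent at RT.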

SMILES: O=S(=O)(O)c1cc(O)ccc1O
- Potency [1]: inactive
- Potency [2]: inactive
- Potency [3]: inactive
- Potency [4]: inactive
- Potency [5]: inactive

SMILES: CCCCCCCCCC(=O)O[C@H]1CC[C@H]2[C@@H]3CCC4=CC(=O)CC[C@]4(C)[C@H]3CC[C@]12C
- Potency [1]: inactive
- Potency [2]: inactive
- Potency [3]: inactive
- Potency [5]: inactive

SMILES: COc1ccc(OC)c(C(O)C(C)N)c1 (stereo not given)
- Potency [1]: inactive
- Potency [2]: inactive
- Potency [4]: inactive
- Potency [6]: inactive
- Potency [7]: inactive
- outcome [8]: inactive

SMILES: CCC(=O)O[C@@](Cc1ccccc1)(c1ccccc1)[C@@H](C)CN(C)C
- Potency [1]: inactive
- Potency [2]: inactive
- Potency [5]: inactive

SMILES: O=C(CS(=O)C(c1ccccc1)c1ccccc1)NO (stereo not given)
- Potency [1]: inactive
- Potency [2]: inactive
- Potency [5]: inactive

SMILES: CN1C2CCC1CC(OC(c1ccccc1)c1ccc(Cl)cc1)C2 (stereo not given)
- Potency [1]: 0.501 µM (active)
- Potency [2]: inactive
- Potency [4]: 25.6 µM (active)
- Potency [5]: inactive

SMILES: CCCCNCC(O)c1ccc(O)cc1 (stereo not given)
- Potency [1]: inactive
- Potency [2]: inactive
- Potency [4]: 1.81 µM (active)

SMILES: CCC1(CC)C(=O)NC(=O)N(C)C1=O
- Potency [1]: inactive
- Potency [2]: inactive
- Potency [4]: inactive
- Potency [5]: inactive

SMILES: O=c1[nH]cc(N(CCCl)CCCl)c(=O)[nH]1
- Potency [1]: inactive
- Potency [2]: inactive
- Potency [5]: inactive

SMILES: C=CCC1(C(C)CCC)C(=O)N=C(S)NC1=O (stereo not given)
- Potency [1]: inactive
- Potency [2]: inactive
- Potency [4]: inactive

SMILES: CCC(C)(S(=O)(=O)CC)S(=O)(=O)CC
- Potency [1]: inactive
- Potency [2]: inactive
- Potency [4]: inactive
- Potency [5]: inactive

SMILES: O=C(OCCN1CCCCC1)C(O)(c1ccccc1)c1ccccc1
- Potency [1]: 11.2 µM (active)
- Potency [2]: inactive
- Potency [4]: inactive
- Potency [5]: inactive

SMILES: C=CCN1CC[C@]23c4c5ccc(O)c4O[C@H]2[C@@H](O)C=C[C@H]3[C@H]1C5
- Potency [1]: inactive
- Potency [2]: inactive
- Potency [4]: inactive

SMILES: CCC1(c2ccccc2)C(=O)NC(=O)N(C(=O)c2ccccc2)C1=O (stereo not given)
- Potency [1]: inactive
- Potency [2]: inactive
- Potency [5]: inactive

SMILES: C[C@]12Cc3cn4c(nc3C=C1CCC1C2CC[C@@]2(C)[C@H]1CC[C@@]2(O)C#N)nc1ccccc14 (stereo not given in full)
- Potency [1]: 2 µM (active)
- Potency [6]: inactive
- Potency [7]: inactive
- outcome [8]: inactive

SMILES: C[N+](C)(C)CCOC(=O)CBr
- Potency [1]: inactive
- Potency [6]: inactive
- Potency [7]: inactive
- outcome [8]: inactive

SMILES: C[C@H](Cc1ccc2c(c1)OC(C(=O)O)(C(=O)O)O2)NC[C@H](O)c1cccc(Cl)c1
- Potency [1]: inactive
- Potency [6]: inactive
- Potency [7]: inactive
- outcome [8]: inactive

SMILES: CN1CCc2cccc(Cl)c2CC1
- Potency [1]: inactive
- Potency [6]: inactive
- Potency [7]: inactive
- outcome [8]: inactive

SMILES: COc1ccc(CNC(=O)/C=C/c2ccc3[nH]cc(CCN(C)C)c3c2)cc1
- Potency [1]: 11.2 µM (active)
- Potency [6]: inactive
- Potency [7]: inactive
- outcome [8]: inactive

SMILES: CC(C)NP(=O)(NC(C)C)OP(=O)(NC(C)C)NC(C)C
- Potency [1]: inactive
- Potency [6]: inactive
- Potency [7]: inactive
- outcome [8]: inactive

SMILES: NCCCP(=O)(O)O
- Potency [1]: inactive
- Potency [6]: inactive
- Potency [7]: inactive
- outcome [8]: inactive

SMILES: Cc1o[nH]c(=O)c1CC(N)C(=O)O (stereo not given)
- Potency [1]: inactive
- Potency [6]: inactive
- Potency [7]: inactive
- outcome [8]: inactive

SMILES: CC(=O)NBr
- Potency [1]: inactive
- Potency [6]: inactive
- Potency [7]: inactive
- outcome [8]: inactive

SMILES: NCC(O)c1cc(O)c(O)cc1F (stereo not given)
- Potency [1]: inactive
- Potency [6]: inactive
- Potency [7]: inactive
- outcome [8]: inactive

SMILES: COc1ccc2c(c1)/C(=C/c1cnc[nH]1)C(=O)N2
- Potency [1]: inactive
- Potency [6]: inactive
- Potency [7]: inactive
- outcome [8]: inactive

SMILES: C#CCN[C@H](C)Cc1ccccc1
- Potency [1]: inactive
- Potency [6]: inactive
- outcome [8]: inactive

SMILES: COc1ccc2c(c1)[C@@]13CCCC[C@H]1[C@@H](C2)NCC3
- Potency [1]: 11.2 µM (active)
- Potency [6]: inactive
- Potency [7]: inactive
- outcome [8]: inactive

SMILES: CO[C@H]1CC=C2CCN3CCC4=C(CC(=O)OC4)[C@]23C1
- Potency [1]: inactive
- Potency [6]: inactive
- Potency [7]: inactive
- outcome [8]: inactive

SMILES: CNc1ccc2oc(C[C@H]3O[C@@]4(CC[C@H]3C)O[C@H]([C@H](C)C(=O)c3ccc[nH]3)[C@H](C)C[C@H]4C)nc2c1C(=O)O
- Potency [1]: 3.16 µM (active)
- Potency [6]: 3.55 µM (active)
- Potency [7]: inactive
- outcome [8]: inactive

SMILES: OC1CCCCC1N1CCC(c2ccccc2)CC1 (stereo not given)
- Potency [1]: inactive
- Potency [6]: inactive
- Potency [7]: inactive
- outcome [8]: inactive

SMILES: CC1OC1P(=O)(O)O (stereo not given)
- Potency [1]: inactive
- Potency [5]: inactive
- Potency [6]: inactive

SMILES: N[C@@]1(C(=O)O)CC[C@@H](C(=O)O)C1
- Potency [1]: inactive
- Potency [6]: inactive
- Potency [7]: inactive
- outcome [8]: inactive

SMILES: CC1(C(=O)O)C2CCC(O2)C1(C)C(=O)O (stereo not given)
- Potency [1]: inactive
- Potency [6]: inactive
- Potency [7]: inactive
- outcome [8]: inactive

SMILES: CC(Cc1ccc(OCC(=O)O)cc1)NCC(O)c1cccc(Cl)c1 (stereo not given)
- Potency [1]: inactive
- Potency [6]: inactive
- Potency [7]: inactive

SMILES: C[N+](C)(C)CC#CCN1CCCC1=O
- Potency [1]: inactive
- Potency [6]: inactive
- Potency [7]: inactive
- outcome [8]: inactive

SMILES: NCC(CP(=O)(O)O)c1ccc(Cl)cc1 (stereo not given)
- Potency [1]: inactive
- Potency [6]: inactive
- Potency [7]: inactive
- outcome [8]: inactive

SMILES: Oc1ccc2c3c1O[C@H]1c4oc5ccccc5c4C[C@@]4(O)C(C2)N(CC2CC2)CCC314 (stereo not given in full)
- Potency [1]: 0.355 µM (active)
- Potency [6]: 8.91 µM (active)
- Potency [7]: inactive
- outcome [8]: inactive

SMILES: COC(=O)N1CCN(C(=O)Cc2ccc(Cl)c(Cl)c2)C(CN2CCCC2)C1 (stereo not given)
- Potency [1]: 11.2 µM (active)
- Potency [6]: inactive
- Potency [7]: inactive
- outcome [8]: inactive
